Several values for one entry are separate records, joined by “and”; a condition that tells them apart may be missing. Identical values can stand only once. Inconclusive results are not listed. Activity calls are given as the source filed them. Calls follow the shape of the dose curve; as a rule, active = well fitted cell-killing curve with a large enough effect in the repeat runs; inconclusive = weak or mixed curves, or effect the other way; inactive = flat fitted curve, though single readings scatter.
Assay: Human pregnane X receptor (PXR) small molecule agonists, qHTS cell viability counter screen (AID 1346977); also: nearly all actives have a fitted effect of over 50% in size
Details: PXR-Luc HepG2 viability, CellTiter-Fluor, 24 h; series mostly up to 92.4 µM; activity change, negative = cytotoxicity: at the top concentration
Description: U.S. Tox21 Program National Center for Advancing Translational Sciences [NCATS] NIH Chemical Genomics Center [NCGC] U.S. Environmental Protection Agency [EPA] National Institutes of Environmental Health Sciences [NIEHS] National Toxicology Program [NTP] U.S. Food and Drug Administration [FDA] Tox21 Assay Overview: The human pregnane X receptor (hPXR) regulates the expression of several drug metabolizing enzymes and induction of these proteins is a major mechanism for developing drug resistance in cancer. One such key enzyme catalyzing the drug metabolism is cytochrome P450 3A4 (CYP3A4). Changes in CYP3A4 expression affect drug metabolism, thereby reducing the therapeutic efficacy and altering toxicological response to a drug and which finally causes adverse drug interaction. To screen Tox21 libraries for compounds that activate hPXR-mediated CYP3A4 gene expression, PXR-Luc HepG2 cells were used. Also cytotoxicity of the compounds was tested in parallel by measuring the cell viability using CellTiter-Fluor assay system in the same wells.
Tox21 Assay Protocol Summary: PXR-Luc HepG2 cells were dispensed at 2,000 per well in 5uL of assay medium containing 5% charcoal-stripped FBS into white solid bottom 1536-well plates (Corning Life Sciences, Corning, NY) using a Multidrop Combi (Thermo Scientific, Waltham, MA) dispenser. The assay plates were incubated at 37 C and 5% CO2 for 5hr, and then 23nL of compounds dissolved in DMSO and positive control were transferred using a Pintool station (Wako, San Diego, CA). The assay plates were incubated at 37C and 5% CO2 for 24hr. For cytotoxicity read, after 23hr incubation at 37C, 1uL CellTiter-Fluor reagent (Promega Corporation, Madison, WI) was added to each well of the assay plates using Flying Reagent Dispenser (FRD, Aurora Discovery, San Diego, CA). After 1hr incubation at 37C and 5% CO2, the fluorescence signal was quantified using a ViewLux plate reader (PerkinElmer, Shelton, CT).
% is scaled to controls: 0 for no effect and ±100 for the full control effect; potency is read from the fitted curve at half-maximal effect.

SMILES	activity change, negative = cytotoxicity	Potency
COc1ccc(NC(=O)CC(C)=O)cc1	-1.94% (inactive)	
CCCCCc1ccc(Cl)cc1	6.19% (inactive)	
C=C(C)C(=O)OCCCCCCCCCC		48.9 µM (active)
O=[N+]([O-])c1ccc(O)cc1C(F)(F)F		48.6 µM (active)
CCC(=O)C(=O)CC	2.14% (inactive)	
O=C(Nc1ccc2c(O)c(N=Nc3ccc(N=Nc4ccc(S(=O)(=O)O)cc4)cc3)c(S(=O)(=O)O)cc2c1)c1ccccc1		8.63 µM (active)
OCCN1CCN(CCCN2c3ccccc3Sc3ccc(C(F)(F)F)cc32)CC1		33.5 µM (active)
CC(C)CCCCCOC(=O)CCS	12.7% (inactive)	
Cc1nc2n(c(=O)c1CCN1CCC(c3noc4cc(F)ccc34)CC1)CCCC2	-4.73% [at 42.5 µM] (inactive)	
Cc1ccc(N/N=c2\c(=O)cc/c(=N\Nc3ccc(S(=O)(=O)O)cc3)c2=O)c(C)c1		30.6 µM (active)
O=C(O)CN(CCN(CC(=O)O)CC(=O)O)CC(=O)O	0.665% [at 3.27 µM] (inactive)	
O=C(c1ccc(O)c(O)c1)c1ccc(O)cc1O		50.1 µM (active)
NC(=S)NC(N)=S	-5.6% (inactive)	
C=Cc1cccc(C)c1		inactive
[Cu+]	-6.01% (inactive)	
Cc1nc(-c2ccc(Cl)cc2)oc1COC(C)(C)C(=O)O	5.77% [at 42.5 µM] (inactive)	
CN(C)c1ccc(C(=C2C=CC(=[N+](C)C)C=C2)c2ccc(N(C)C)cc2)cc1		3.84 µM (active) and 2.73 µM (active) and 6.68 µM (active)
CCCCCCC1CCCC(=O)O1 (stereo not given)	8.04% (inactive)	
CCCCCCOC(=O)C(C)CC (stereo not given)	1.39% (inactive)	
O=C(O)O	1.04% [at 8.39 µM] (inactive)	

SMILES	activity change, negative = cytotoxicity	Potency
O=C(O)c1cccc(C(F)(F)F)c1	14.7% (inactive)	
CC(=O)Oc1cc2c(s1)CCN(C(C(=O)C1CC1)c1ccccc1F)C2 (stereo not given)	1.19% [at 42.5 µM] (inactive)	
Oc1ccccc1O	-12.9% (inactive)	
Cc1cccc2cccnc12	4.49% (inactive)	
Cc1c(F)c(N2CCNC(C)C2)cc2c1c(=O)c(C(=O)O)cn2C1CC1 (stereo not given)	5.13% [at 42.5 µM] (inactive)	
CCC(C)(CCC(C)C)C(=O)[O][Sn]([CH3])([CH3])[O]C(=O)C(C)(CC)CCC(C)C (stereo not given)	-0.509% (inactive)	
CCCCCCCCCCC[C@@H](C[C@@H]1OC(=O)[C@H]1CCCCCC)OC(=O)[C@H](CC(C)C)NC=O	12% [at 42.5 µM] (inactive)	
O=C(O)c1cc(N=Nc2ccc([N+](=O)[O-])cc2)ccc1O		53.5 µM (active)
CCN(CCN)c1cccc(C)c1		inactive
COC(=O)c1ccccc1C	0.39% (inactive)	
CCCCCC(C)OC(=O)COc1ccc(Cl)c2cccnc12 (stereo not given)	-27.5% (inactive)	
CC(CO)Oc1ccccc1 (stereo not given)	8.52% (inactive)	
CC(C)(C)c1ccc(C(O)CCCN2CCC(C(O)(c3ccccc3)c3ccccc3)CC2)cc1 (stereo not given)	-0.513% [at 42.5 µM] (inactive)	
S=C([S-])NCCNC(=S)[S-].S=C([S-])NCCNC(=S)[S-].[Mn+2].[Zn+2]	-32% [at 42.5 µM] (inactive)	
CC(C)CCOC(=O)/C=C/c1ccccc1	11.7% (inactive)	
Cc1c(C)c2c(c(C)c1O)CC[C@@](C)(CCC[C@H](C)CCC[C@H](C)CCCC(C)C)O2	2.96% (inactive)	
CNc1ccc([N+](=O)[O-])cc1		43.4 µM (active)
O=C(O)Cc1ccccc1Nc1c(Cl)cccc1Cl		inactive
CC1=CCC(=C(C)C)CC1	5.3% (inactive)	
CCc1cccc(CC)c1NC(=O)CN(CC(=O)O)CC(=O)O	11.9% [at 42.5 µM] (inactive)	

Reference: PubChem BioAssay (Tox21)
